This assay deals with Plasmodium falciparum NF54 stage V gametocytes. As to the kind of experiment: viability index relative to DMSO control (fraction); higher = less gametocyte killing. The conditions noted are these: 2.5 µM, incubation time: 72 h. In a few lines:
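P. falciparum NF54 stage V gametocytes in serum-free screening medium (0.75% gametocytemia, 1.25% hematocrit, 10 µl) were incubated with compound at 2.5 µM in 1,536-well plates for 72 hr at 37°C under low oxygen. Then 3 µl of 2.5 µM MitoTracker Red CMXRos plus 0.13% saponin was added for one to two hours. One field per well was imaged, 20–70 µm2 red particles were counted, and the viability index was the count divided by the plate mean of DMSO wells.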

Where [1] appears, read: library set: Broad Institute DOS.
[2] abbreviates: library set: Broad Institute Blood Stage.

± gives the uncertainty stated by the source. In all, about 9,900 compounds were measured (“viability index relative to DMSO control”: median about 1, lowest 2% from about 0.85 on). The full list was thinned out, with the lowest values kept by preference.

Under setting [1], `C[C@@H]1CN([C@@H](C)CO)C(=O)c2cccc(NC(=O)C3CCOCC3)c2O[C@@H]1CN(C)C(=O)Nc1cccc2ccccc12` came in with a viability index of 0.974 ± 0.06. `COc1cccc(S(=O)(=O)N(C)C[C@H]2Oc3cc(Br)ccc3S(=O)(=O)N([C@@H](C)CO)C[C@H]2C)c1` came in with a viability index under setting [1] of 0.978 ± 0.026.

`C[C@H](CO)N1C[C@H](C)[C@@H](CN(C)S(=O)(=O)c2ccccc2F)Oc2ncc(/C=C/c3ccccc3)cc2C1=O` returned a viability index under setting [1] of 1.05 ± 0.049. Take `C[C@H]1CN([C@@H](C)CO)C(=O)c2c(c3ccccc3n2C)-c2ccccc2CO[C@H]1CN(C)S(=O)(=O)c1ccc(Cl)cc1`: under setting [2], the viability index came to 0.738 ± 0.023. Under setting [1], `COCC(=O)N1C[C@@]2(C1)CN(Cc1ccc3OCOc3c1)[C@H](CO)c1c2c2ccc(OC)cc2n1C` returned a viability index of 0.938 ± 0.068. `Cc1noc(C)c1S(=O)(=O)Nc1ccc2c(c1)C(=O)N([C@@H](C)CO)C[C@H](C)[C@@H](CN(C)C(=O)Nc1cccc3ccccc13)OCCCC[C@H](C)O2`: under setting [1], the viability index was 0.984 ± 0.043.

Under setting [2], `COc1cccc(CN2CCCCN3[C@H](CO)[C@@H](c4ccc(C#Cc5cccnc5)cc4)[C@@H]3C2)c1` returned a viability index of 0.841 ± 0.06. The compound `COc1ccc(S(=O)(=O)Nc2ccc3c(c2)C(=O)N([C@H](C)CO)C[C@@H](C)[C@H](CN(C)S(=O)(=O)c2ccc(Cl)cc2)OCCCC[C@@H](C)O3)cc1` showed a viability index under setting [1] of 0.887 ± 0.072. `OC[C@H]1[C@H](c2ccc(C#Cc3ccccc3F)cc2)[C@@H]2CN(CC3CCOCC3)CCCCN12`: the viability index under setting [1] is 0.8726 ± 0.0019. Still for that read-out and setting: then `CC(C)C#Cc1ccc([C@H]2[C@H](CO)N3C(=O)CN(C(=O)Cc4ccccc4)C[C@@H]23)cc1`, with 1.08 ± 0.08; and `COCC#Cc1ccc([C@@H]2[C@H](CO)N3C(=O)CN(C(=O)CN4CCOCC4)C[C@@H]23)cc1`, with 1.02 ± 0.05. `C[C@H]1CN([C@@H](C)CO)C(=O)CCCn2nncc2CO[C@H]1CN(C)C(=O)c1ccc2ccn(C)c2c1` had a viability index under setting [1] of 1.015 ± 0.0067.

In the case of `C[C@@H]1CCCCO[C@@H](CN(C)S(=O)(=O)c2ccc(F)cc2)[C@H](C)CN([C@@H](C)CO)C(=O)c2cc(N(C)C)ccc2O1`, the viability index under setting [1] was found to be 1.05 ± 0.092.

In turn, `Cc1noc(C)c1NC(=O)Nc1cccc2c1O[C@H](CN(C)Cc1ccc(C(=O)Nc3ccccc3N)cc1)[C@@H](C)CN([C@H](C)CO)C2=O` had a viability index under setting [1] of 0.961 ± 0.023.

For `COc1ccccc1C#Cc1ccc([C@H]2[C@@H](C#N)N(C(=O)C3CCCC3)[C@H]2CO)cc1`, the viability index under setting [2] was determined as 0.583 ± 0.18. As to `C[C@H]1CN([C@@H](C)CO)C(=O)Cc2cc(N(C)C)ccc2O[C@@H]1CN(C)C(=O)NC1CCCCC1`, the viability index under setting [1] is 0.883 ± 0.058.

Under setting [1], `OC[C@@H]1[C@@H](c2ccc(C#Cc3ccccc3F)cc2)[C@H]2CN(CC3CCOCC3)CCCCN12` came in with a viability index of 0.852 ± 0.021.

For the compound `O=C(c1ccc(F)cc1)N1CC(=O)N2[C@H](C1)[C@@H](c1ccc(-c3cccnc3)cc1)[C@@H]2CO`, the viability index under setting [2] came to 0.733 ± 0.11. Still for that read-out and setting: under `O=C(C1CC1)N1C[C@@H]2N[C@H](C1)[C@@H]2c1ccc(-c2ccccc2F)cc1` stands 0.988 ± 0.046; under `C[C@H](CO)N1C[C@H](C)[C@H](CN(C)S(=O)(=O)c2ccc(C#N)cc2)OCc2ccccc2-c2c(n(C)c3ccccc23)C1=O`, 1.01 ± 0.03. `COc1cccc(S(=O)(=O)N(C)C[C@@H]2Oc3ncc(C#Cc4ccc(OC)c(OC)c4)cc3C(=O)N([C@H](C)CO)C[C@@H]2C)c1` had a viability index under setting [2] of 1.01 ± 0.04. As for `O=C(c1ccc(F)cc1)N1C[C@@H]2N[C@H](C1)[C@H]2c1ccc(-c2cccnc2)cc1`, under setting [1], the viability index turned out to be 1.08 ± 0.12.

For the compound `OC[C@@H]1[C@H](c2ccc(C3=CCCC3)cc2)[C@H]2CN(Cc3ccncc3)CCCCN12`, under setting [1], the viability index stood at 1.05 ± 0.068.

Turning to `COc1ccc2c3c([C@@H](CO)N(CC4CCOCC4)C[C@]33CN(Cc4nccs4)C3)n(C)c2c1`, under setting [1], the viability index was 1.1 ± 0.08. On to `COc1ccc(cc1)S(=O)(=O)N1C[C@@]2(C1)CN([C@@H](CO)c1c2c2ccc(OC)cc2n1C)C(=O)CN(C)C`, for which the viability index under setting [1] came to 0.95 ± 0.059. With `COc1ccc2c(c1)n(C)c1[C@H](CO)N(C[C@]3(CCN(C)CC3)c21)C(=O)c1ccc(F)cc1`, the viability index under setting [1] is 1.05 ± 0.018. For the compound `COc1ccccc1S(=O)(=O)N1[C@@H]2CNC[C@H]1[C@@H]2c1ccc(-c2ccncc2)cc1`, the viability index under setting [1] was 1.06 ± 0.032. Under setting [1], `CNC[C@H]1Oc2c(NS(=O)(=O)c3ccc(Cl)cc3)cccc2C(=O)N([C@@H](C)CO)C[C@H]1C` returned a viability index of 1.01 ± 0.034. Consider `COc1ccc(CN2C[C@]3(CN(C3)S(=O)(=O)c3ccc(C)cc3)c3c([nH]c4cc(OC)ccc34)[C@H]2CO)cc1`, for which the viability index under setting [1] worked out at 0.793 ± 0.014. For `CCCC(=O)N1C[C@@]2(C1)CN([C@@H](CO)c1c2c2ccc(OC)cc2n1C)C(=O)Nc1cccc(F)c1`, the viability index under setting [1] turned out to be 0.997 ± 0.13.

`C[C@H](CO)N1C[C@H](C)[C@H](CN(C)S(=O)(=O)c2ccc(F)cc2)OCc2ccccc2-c2c(n(C)c3ccccc23)C1=O` gave a viability index under setting [2] of 0.942 ± 0.045. The same measure, in the same setting: then `C[C@@H]1CN([C@@H](C)CO)C(=O)c2cccc(NC(=O)c3ccc(-c4nccs4)cc3)c2O[C@@H]1CN(C)C(=O)Nc1cccc2ccccc12`, with 0.784 ± 0.023. With `CO[C@@H](CN(C)C(=O)c1cc(Cl)cc(Cl)c1)[C@@H](C)CN(C(=O)Nc1ccc(F)cc1)[C@@H](C)CO`, the viability index under setting [1] was 1.04 ± 0.018. In turn, `N#C[C@H]1[C@@H](c2ccc(C#Cc3cccc(F)c3)cc2)[C@@H](CO)N1C(=O)C1CCOCC1` displayed a viability index under setting [1] of 1.05 ± 0.058.

For the origin of these results see the supplement of paper PMC4723716.
